# Test results: PubChem BioAssay
# The source made the active and inactive calls. The rule behind the calls is not given here.
# How the values were obtained:
# [1] = kinase inhibitors against Plasmodium liver-stage infection, cell-based, known kinase inhibitor set, luminescence, hepatoma host viability (AID 624392); settings: Plasmodium liver stage in hepatoma cells, luciferase luminescence, concentration not given here; liver cell % of control: measured here: host liver cell viability; parasite % of control: stronger effect = lower value;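 note: infected cells incubated roughly two days before readout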
# [2] = modulators of glucocorticoid suppression of NF-kB, cell-based, luciferase, IL-1B stimulus, dexamethasone (AID 624486); settings: NF-kB luciferase reporter, IL-1B + dexamethasone, luminescence; percent of negative control (+Dex): actives lie on both sides, concentration not given here; z-score: measured here: IL-1B alone, no Dex;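 for percent of negative control (+Dex): 100% = mean signal of vehicle control wells on the plate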
# [3] = molecular target: Cellular tumor antigen p53 (Homo sapiens) (UniProt P04637); experiment: kinase inhibitors altering GFP-p53 stability in HPV16-positive cells, imaging, known kinase inhibitor set, EGFP/DsRed ratio (AID 1053116); settings: stronger effect = higher value; EGFP object count: measured here: GFP-p53 positive objects count;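 note: cells exposed to compounds for 24 h at 37 °C before reading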
# [4] = IRF3 reporter activation in THP-1 macrophages, cell-based, PMA-stimulated THP-1, luminescence (AID 1053176); settings: PMA-differentiated THP-1, IRF3 reporter luminescence; stronger effect = higher value
# Chain of Cellular tumor antigen p53 (Homo sapiens) (P04637 whole entry, looked up): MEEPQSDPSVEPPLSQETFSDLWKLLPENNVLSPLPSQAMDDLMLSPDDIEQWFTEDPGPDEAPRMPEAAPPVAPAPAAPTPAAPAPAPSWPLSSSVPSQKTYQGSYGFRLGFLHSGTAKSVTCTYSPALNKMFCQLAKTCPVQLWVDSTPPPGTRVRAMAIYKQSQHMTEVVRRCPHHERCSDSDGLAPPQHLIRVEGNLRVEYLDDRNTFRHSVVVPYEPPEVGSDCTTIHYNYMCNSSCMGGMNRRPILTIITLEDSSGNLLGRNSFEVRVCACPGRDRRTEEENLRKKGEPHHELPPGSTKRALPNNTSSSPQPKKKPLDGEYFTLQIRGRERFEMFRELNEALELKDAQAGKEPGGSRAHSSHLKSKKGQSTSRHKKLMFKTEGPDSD
SMILES,liver cell % of control [1],parasite % of control [1],percent of negative control (+Dex) [2],z-score [2],EGFP object count [3],EGFP/DsRed ratio [3],fraction signal [4]
Cn1cc(C2=C(c3cn(CCCCCN)c4ccccc34)C(=O)NC2=O)c2ccccc21,105%,35.6% (inactive),99.5% (inactive),0.77,13.5,0.639 (inactive),0.0035 (inactive)
CS(=O)(=O)N1CCC(n2c(=O)c(Oc3ccc(F)cc3F)cc3cnc(NC4CCOCC4)nc32)CC1,112%,64.5% (inactive),95% (inactive),-0.51,2,0.107 (inactive),0.0035 (inactive)
O=c1c(Oc2ccc(F)cc2F)cc2cnc(NC3CCOCC3)nc2n1CCCO,122%,71.8% (inactive),92% (inactive),-0.815,2.5,0.0231 (inactive),0.0075 (inactive)
N#Cc1ccc(C(=O)c2cnn(-c3ccc(F)cc3)c2N)cc1,103%,59.8% (inactive),131% (active),1.97,13,0.456 (inactive),0.0095 (inactive)
Cn1cc(C2=C(c3ccsc3)C(=O)NC2=O)c2ccccc21,108%,30% (inactive),92.5% (inactive),-0.045,3.5,0.27 (inactive),-0.0155 (inactive)
Cn1cc(C2=C(c3ccc(N)cc3)C(=O)NC2=O)c2ccccc21,135%,32.1% (inactive),100% (inactive),-0.99,28.5,0.493 (inactive),-0.005 (inactive)
O=C1Nc2ccc(F)cc2C1=Cc1ccc[nH]1,55.9%,14% (inactive),136% (active),4.44,23,0.607 (inactive),-0.014 (inactive)
N#Cc1c(C(=O)c2ccccc2)cnn1-c1ccccc1,104%,56.2% (inactive),106% (inactive),1.11,7,0.125 (inactive),-0.007 (inactive)
Nc1c(C(=O)c2ccc(-c3cccnc3)cc2)cnn1-c1ccc(F)cc1,93.2%,36.7% (inactive),112% (inactive),0.835,5.5,0.226 (inactive),-0.0025 (inactive)
O=C1NC(=NCc2ccccc2Cl)SC1=Cc1ccc2ncccc2c1,108%,42.1% (inactive),95% (inactive),-0.715,9,0.384 (inactive),-0.0075 (inactive)
Cn1cc(C2=C(NN3CCOCC3)C(=O)NC2=O)c2ccccc21,102%,52.1% (inactive),101% (inactive),0.61,7,0.147 (inactive),-0.016 (inactive)
CC(CO)Nc1cc(-c2[nH]c3cccnc3c2-c2ccc(F)cc2)ccn1 (configuration not stated),124%,78.1% (inactive),85.5% (inactive),-0.435,4.5,0.0626 (inactive),-0.0075 (inactive)
Cn1cc(C2=C(c3cn(C)c4c(N)cccc34)C(=O)NC2=O)c2ccccc21,92.4%,40.1% (inactive),108% (inactive),-1.47,87.5,1.36 (active),-0.003 (inactive)
Cn1cc(C2=C(c3c4n(c5ccccc35)CCCCC4)C(=O)NC2=O)c2ccccc21,80.1%,66.1% (inactive),100% (inactive),-0.31,7,0.223 (inactive),-0.005 (inactive)
O=C1NC(O)C(c2c[nH]c3ccccc23)=C1c1c[nH]c2ccccc12 (configuration not stated),141%,47.1% (inactive),93% (inactive),0.455,4,0.15 (inactive),0.001 (inactive)
Cn1c(=O)c(Oc2ccccc2F)cc2cnc(NC3CCOCC3)nc21,116%,49.5% (inactive),107% (inactive),0.09,7,0.313 (inactive),0.001 (inactive)
O=C1NC(=NCCc2ccccn2)SC1=Cc1ccc2ncccc2c1,170%,32.1% (inactive),92.5% (inactive),0.025,5.5,0.134 (inactive),0.0055 (inactive)
Nc1[nH]nc2nc(-c3cccs3)cc(C(F)(F)F)c12,104%,41.7% (inactive),73% (active),-2.23,4,0.138 (inactive),-0.0165 (inactive)
CCCCCNC(=O)C1CCCN2C(=O)CCC(NC(=O)C(Cc3ccc(OP(=O)(O)O)cc3)NC(C)=O)C(=O)N12 (configuration not stated),106%,50.1% (inactive),99% (inactive),0.695,3.5,0.227 (inactive),-0.007 (inactive)
Nc1c(C(=O)c2cccc(C(O)(CO)CO)c2)cnn1-c1ccc(F)cc1,95.6%,51.5% (inactive),104% (inactive),0.905,3,0.0614 (inactive),0.0095 (inactive)
Cn1c(=O)c(Oc2ccc(F)cc2)cc2cnc(NC3CCOCC3)nc21,106%,64.1% (inactive),104% (inactive),0.86,3.5,0.251 (inactive),-0.0055 (inactive)
